Laboratory results: PubChem BioAssay AID1159580 (chemical genetic matrix, 2015)
Out of some 5,500 compounds screened, about 2,000 (36%) were called active. About 18% were inconclusive and are not listed. Cut-off read from the data, not from the text of the source: active = normalized growth mostly below about 0.91 (no sharp cut-off); inconclusive = no clear call, values can overlap the other calls; inactive = mostly above about 0.92. This is one part of the list.

Assay: chemical genetic growth profiling, strain panel (AID 1159580);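 note: tested at 20 µM; growth read once vehicle control cultures reached saturation at 30 °C; 1 = growth at the plate median or of vehicle wells; lower values mean less growth of the strain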
Settings: S. cerevisiae deletion strains, growth OD

Measured: normalized growth

CC(=O)OC1CC(OC(C)=O)C2(C)C(CC(OC(C)=O)C3(C)C2CCC2(C)C(c4ccoc4)CC4OC423)C1(C)C (stereo not drawn)
inactive: locus YBR021W, strain FUR4, hits give low values 0.998 | locus YBR229C, strain ROT2, hits give low values 1 | locus YCL029C, strain bik1, hits give low values 1 | locus YDL035C, strain GPR1, hits give low values 1.01 | locus YDL074C, strain BRE1, hits give low values 1.02 | locus YDL101C, strain DUN1, hits give low values 1.03 | locus YDL185W, strain tfp1, hits give low values 1.01 | locus YDL192W, strain arf1, hits give low values 1.01 | locus YDR101C, strain arx1, hits give low values 0.998 | locus YDR162C, strain NBP2, hits give low values 1.01 | locus YDR318W, strain mcm21, hits give low values 1 | locus YDR388W, hits give low values 1.01 | locus YDR502C, strain sam2, hits give low values 1.02 | locus YER110C, hits give low values 1.01 | locus YER155C, strain BEM2, hits give low values 1 | locus YER167W, strain BCK2, hits give low values 1.01 | locus YGL078C, strain dbp3, hits give low values 1.02 | locus YGL086W, strain mad1, hits give low values 0.997 | locus YGL248W, strain PDE1, hits give low values 1.01 | locus YGR135W, strain pre9, hits give low values 1.04 | locus YGR229C, strain SMI1, hits give low values 1.02 | locus YGR252W, strain gcn5, hits give low values 0.998 | locus YHR079C, strain IRE1 (second series), hits give low values 1.01 | locus YHR094C, strain hxt1, hits give low values 1.01 | locus YHR129C, strain ARP1, hits give low values 1.02 | locus YHR200W, strain rpn10, hits give low values 1.01 | locus YIL066C, strain RNR3, hits give low values 1.01 | locus YIL073C, strain SPO22, hits give low values 1.05 | locus YIL125W, strain kgd1, hits give low values 1.01 | locus YIR030C, strain dcg1, hits give low values 1 | locus YJL095W, strain BCK1, hits give low values 1.04 | locus YJL134W, strain LCB3, hits give low values 1.01 | locus YJL168C, strain set2, hits give low values 1.01 | locus YJL187C, strain SWE1 (second series), hits give low values 1.02 | locus YJR043C, strain POL32, hits give low values 0.981 | locus YKL009W, strain mrt4, hits give low values 0.984 | locus YKL068W, hits give low values 1 | locus YKL085W, strain MDH1 (second series), hits give low values 1.01 | locus YKL085W, strain MDH1, hits give low values 1.01 | locus YKR001C, strain vps1, hits give low values 1 | locus YLR039C, strain RIC1, hits give low values 1.01 | locus YLR058C, strain SHM2, hits give low values 1.01 | locus YLR102C, strain apc9, hits give low values 1.01 | locus YLR262C, strain YPT6, hits give low values 0.927 | locus YLR268W, strain sec22, hits give low values 0.994 | locus YLR330W, strain CHS5, hits give low values 1.02 | locus YLR342W, strain FKS1 (second series), hits give low values 1 | locus YLR371W, strain rom2, hits give low values 1.02 | locus YLR418C, strain cdc73, hits give low values 1.02 | locus YML016C, strain PPZ1, hits give low values 1.01 | locus YML032C, strain rad52, hits give low values 1.01 | locus YML124C, strain tub3, hits give low values 1 | locus YMR078C, strain ctf18, hits give low values 1.01 | locus YMR223W, strain ubp8, hits give low values 1.01 | locus YMR263W, strain SAP30, hits give low values 1.02 | locus YMR307W, strain GAS1, hits give low values 1.01 | locus YNL067W, strain RPL9B, hits give low values 1.03 | locus YNL153C, strain GIM3, hits give low values 1.03 | locus YNL233W, strain BNI4, hits give low values 0.986 | locus YNL250W, strain rad50, hits give low values 1.01 | locus YNL271C, strain bni1, hits give low values 0.998 | locus YNL298W, strain CLA4, hits give low values 1.02 | locus YNL307C, strain MCK1, hits give low values 1.02 | locus YNR052C, strain pop2, hits give low values 1.01 | locus YOL012C, strain htz1 0.881 | locus YOL147C, strain pex11, hits give low values 0.996 | locus YOR061W, strain CKA2, hits give low values 1 | locus YOR069W, strain VPS5, hits give low values 1.01 | locus YOR136W, strain idh2, hits give low values 1 | locus YOR144C, strain elg1, hits give low values 0.999 | locus YOR184W, strain ser1, hits give low values 0.982 | locus YOR316C, strain cot1, hits give low values 1.01 | locus YPL241C, strain CIN2, hits give low values 1.01 | locus YPR119W, strain clb2, hits give low values 1 | locus YPR141C, strain kar3, hits give low values 1.02 | locus YPR163C, strain tif3, hits give low values 1.01 | locus YPR167C, strain met16, hits give low values 1.01 | strain wtn01, hits give low values 0.997
